Experimental data from PubChem BioAssay AID2108 (National Center for Advancing Translational Sciences (NCATS), 2009).
Inconclusive results are not listed. The call rests on the fitted dose curve; in most records, active means well fitted curve in the direction sought with a large enough effect; inconclusive means small, poorly fitted or top-dose-only effect, or effect the other way, or another doubt; inactive means no such curve, though single readings can be large or run the other way.

target: Alpha-galactosidase A (Homo sapiens) (UniProt P06280); test: Confirmation of Inhibitors of Human alpha-Galactosidase Using Spleen Homogenate; settings: alpha-galactosidase enzyme activity; series mostly up to 56.2 µM; activity change: at the top concentration; further: 0% is about no effect
Sequence (P06280 32-429 limits assumed): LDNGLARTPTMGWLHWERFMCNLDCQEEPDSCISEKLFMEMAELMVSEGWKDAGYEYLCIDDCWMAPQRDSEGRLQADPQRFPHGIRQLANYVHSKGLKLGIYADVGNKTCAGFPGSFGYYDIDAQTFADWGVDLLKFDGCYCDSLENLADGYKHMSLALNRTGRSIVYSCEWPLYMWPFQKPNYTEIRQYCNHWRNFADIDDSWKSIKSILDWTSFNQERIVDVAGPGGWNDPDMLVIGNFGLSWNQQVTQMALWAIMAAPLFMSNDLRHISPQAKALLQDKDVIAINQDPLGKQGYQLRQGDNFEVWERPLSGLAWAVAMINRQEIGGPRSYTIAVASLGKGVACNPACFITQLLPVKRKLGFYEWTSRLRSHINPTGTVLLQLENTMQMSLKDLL
Method in brief: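 Human spleen homogenate (1 ug) with 1 mM 4-methylumbelliferyl-alpha-D-galactopyranoside in citrate-phosphate pH 5.0, 0.01% Tween-20, 37C 40 min; compounds 0.5 nM–58 uM final. Stopped at pH 10, fluorescence Ex 365/Em 440; AC50 from Hill fits.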

Activity change, inactive:
CC1CCc2c(nc3ncnn3c2N2CCN(c3ccccc3F)CC2)C1 (centres undefined) 1.27% [at 23.6 µM]
COc1ccc(-c2cc(=O)c(C(=O)c3ccc(C)cc3)n[nH]2)cc1 4.97% [at 23.6 µM]
COc1cccc2ccc(/C=C/c3ccc4c(c3)OCO4)nc12 6.44%
COc1ccc2nc3c(cc2c1)Cn1c-3nc2ccccc2c1=O 21%
Cc1nnc(SCC(=O)Nc2ccc3c(c2)COC3=O)n1-c1ccccc1 0.342% [at 23.6 µM]
O=S(=O)(c1cccc(Cl)c1)N1CCOCC1 1.69%
CCC(C)Nc1nc(-c2cccc(OC)c2O)nc2ccccc12 (centres undefined) 1.98%
Cn1c(-c2ccco2)nc2cc3ccccc3cc21 14.9% [at 23.6 µM]
COc1ccccc1CCNC(=O)C1CCC(=O)N(C2CC2)C1 (centres undefined) 1.87%
CCn1c2ccccc2c2nnc(NN)nc21 -2.78%
O=C(O)c1c(-c2ccccc2)c2oc3ccccc3c2[nH]c1=O 12.2% [at 23.6 µM]
O=C(c1cc2c(ccc3ccccc32)oc1=O)N1CCN(CCO)CC1 14.3% [at 23.6 µM]
Cc1cccc(S(=O)(=O)c2c(N)n(-c3ccccc3)c3nc4ccccc4nc23)c1 18.9% [at 23.6 µM]
O=C(O)c1cc(NCc2c(F)cccc2Cl)ccc1N1CCOCC1 -8.02%
Cc1ccc(-c2nc(-c3cc4ccccc4oc3=O)sc2C)cc1 12.7%
CC(C)C[C@H](NC(=O)c1nc[nH]c1C(=O)NCC(=O)OCc1ccccc1)C(=O)OC(C)(C)C -4.74%
C=CCN1CCc2c(cc(O)c(O)c2Cl)C(c2ccccc2)C1 (centres undefined) 1.95%
N#Cc1c(Cl)cccc1N1CCC(C(N)=O)CC1 0.0336%
COC(=O)c1ccc(S(=O)(=O)N2CCOCC2)cc1 -5.18%
